# Hit rate of the full screen: of about 310,000 compounds, about 14,000 (4.5%) showed an effect of 50% or more. The effect is printed as a negative number. The full list was thinned out, with strong results kept by preference.
# Target: human ether-à-go-go-related gene (hERG) potassium channel (human, UniProt Q12809)
# Assay: primary screen, population patch clamp on CHO cells stably expressing hERG; higher = less effect of the substance
# 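Also: peak tail current of the secondary pulse compared with the same well before compound.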
# Chain of human ether-à-go-go-related gene (hERG) potassium channel (Q12809 whole entry, looked up): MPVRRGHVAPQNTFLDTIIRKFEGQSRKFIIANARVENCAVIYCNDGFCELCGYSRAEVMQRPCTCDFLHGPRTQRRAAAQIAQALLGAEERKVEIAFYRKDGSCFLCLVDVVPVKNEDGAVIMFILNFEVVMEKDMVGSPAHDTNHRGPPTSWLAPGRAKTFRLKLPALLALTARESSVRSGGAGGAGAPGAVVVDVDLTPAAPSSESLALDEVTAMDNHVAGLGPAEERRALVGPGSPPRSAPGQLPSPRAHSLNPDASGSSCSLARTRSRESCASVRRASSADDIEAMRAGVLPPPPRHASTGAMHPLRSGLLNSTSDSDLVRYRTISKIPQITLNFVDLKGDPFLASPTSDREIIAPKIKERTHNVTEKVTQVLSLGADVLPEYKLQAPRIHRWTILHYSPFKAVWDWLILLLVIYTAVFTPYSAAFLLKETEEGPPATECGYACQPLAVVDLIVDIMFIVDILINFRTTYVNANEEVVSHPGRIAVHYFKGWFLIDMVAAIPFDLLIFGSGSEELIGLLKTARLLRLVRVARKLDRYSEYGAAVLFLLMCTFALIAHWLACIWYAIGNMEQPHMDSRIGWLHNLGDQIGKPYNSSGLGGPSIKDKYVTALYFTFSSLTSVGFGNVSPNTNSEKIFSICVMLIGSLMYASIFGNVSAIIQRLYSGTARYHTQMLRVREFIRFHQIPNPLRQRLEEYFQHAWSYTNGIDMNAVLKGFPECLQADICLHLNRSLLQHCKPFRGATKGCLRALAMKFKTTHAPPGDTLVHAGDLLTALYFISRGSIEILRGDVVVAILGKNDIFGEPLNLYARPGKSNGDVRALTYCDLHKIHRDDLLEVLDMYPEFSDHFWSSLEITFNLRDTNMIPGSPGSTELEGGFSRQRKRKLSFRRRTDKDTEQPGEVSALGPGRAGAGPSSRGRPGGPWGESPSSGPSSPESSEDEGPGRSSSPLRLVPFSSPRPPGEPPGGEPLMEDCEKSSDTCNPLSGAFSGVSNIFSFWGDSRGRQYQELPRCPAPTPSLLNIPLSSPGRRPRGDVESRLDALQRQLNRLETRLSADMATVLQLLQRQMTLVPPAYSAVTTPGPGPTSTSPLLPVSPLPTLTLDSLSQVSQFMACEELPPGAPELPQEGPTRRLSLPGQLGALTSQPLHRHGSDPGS
row,Structure (SMILES),"hERG current change (%, negative = inhibition) at 10uM [%]"
1,Cc1ccc(C(=O)N/C(=C\c2sccc2C)C(=O)NCc2ccncc2)cc1,-30.5
2,CCc1nc2ccccc2n1CCC(=O)O.Cl,-5.88
3,Cc1cccc(CNc2ccc(C(CC(N)=O)NC(=O)c3cccc(Br)c3)cc2[N+](=O)[O-])c1 (stereo not drawn),-19.8
4,COc1ccc(C(=O)CN2CCN(c3ncccn3)CC2)cc1.O=C(O)C(=O)O,5.13
5,COc1cccc(NC(=O)CN2CCN(CC(=O)Nc3ccc(F)cc3)CC2)c1,-80.3
6,CC(C)CNC(=S)N(CCN(C)C)Cc1cc2cc3c(cc2[nH]c1=O)OCO3,0.354
7,CSc1ccc(N2CCN(CCCNC(=O)Nc3ccccc3F)CC2)cc1,-49.1
8,Cl.Nc1c2c(nc3ccccc13)CCCC2.O,-42.3
9,COc1ccc(N(CC(=O)N/N=C/c2cccnc2)S(=O)(=O)c2ccccc2)c(OC)c1,-40.6
10,Cc1nn(C(C)C(=O)NCCCN2CCCCCC2)c(=O)c2c1sc1ccccc12 (stereo not drawn),-28.1
11,CCOC(=O)c1cc(C)n(-c2c(C)n(C)n(-c3ccccc3)c2=O)c1C,21.6
12,COc1cccc(OC)c1C(=O)Nc1ccc(CN2CCCCC2)cc1,10.6
13,O=C(Cc1ccc(Cl)c(Cl)c1)OCC(=O)c1ccc[nH]1,-24.9
14,C[C@]12CC[C@@H]3c4ccc(O)cc4[C@@H](O)C[C@H]3[C@@H]1CC[C@@H]2O,10.4
15,CCn1ccnc1CN1CCCC(C(=O)c2cccc(C(F)(F)F)c2)C1 (stereo not drawn),-31.1
16,CCOCCCNC(=O)CCNS(=O)(=O)c1ccc(C)cc1,3.47
17,Cc1ccc2nc(SCc3nc4c(cnn4-c4ccccc4)c(=O)[nH]3)[nH]c2c1,15.3
18,CCOc1ccc(S(=O)(=O)NC2CC2)cc1,4.15
19,CCN(CC)CCCN(C(=O)c1ccc(OC)cc1)c1nc(-c2ccc(OC)cc2)cs1,-73.7
20,Cc1cccc(NC(=O)CN2C(=O)S/C(=C\c3cc(C)n(C)c3C)C2=O)c1,-10.7

row,Structure (SMILES),"hERG current change (%, negative = inhibition) at 10uM [%]"
1,CCOC(=O)N1CCN(Cc2nc3cc(NC(C)=O)ccc3n2CC)CC1,14.9
2,Cc1ccc(-n2ncc3c2CC(C)(C)CC3NC(=O)CCc2ccc(=O)[nH]n2)cc1 (stereo not drawn),-11.2
3,Cn1c2c(c(=O)n(C)c1=O)CN(Cc1ccco1)CN2,4.7
4,O=C(O)c1nn2c(c1Br)NC(c1ccccc1)CC2C(F)(F)F (stereo not drawn),12.2
5,O=C(c1ccccc1C(=O)N1CCN(c2ccccc2F)CC1)N1CCN(c2ccccc2F)CC1,-31
6,COc1cc(/C=C/C(=O)OCC(=O)N2CCN(C(=O)c3ccco3)CC2)ccc1O,2.55
7,Cc1ccc2oc(/N=C(\N)NC(=O)C(C)(C)C)nc2c1,4.85
8,O=C(Nc1nnc(Cc2ccccc2)s1)Nc1ccccc1F,11.1
9,Cc1ccc(C(=O)Nc2ccc(Cl)cc2C(=O)c2ccccc2)cc1,17.1
10,COc1ccc(/C=N/n2c(-c3cc(C)[nH]n3)n[nH]c2=S)cc1OC,18.6
11,Nc1cc(=O)[nH]c(=O)n1-c1cccc(F)c1,18.4
12,CCc1ccc(CCOc2ccc(CC3SC(=O)NC3=O)cc2)nc1.Cl (stereo not drawn),4.26
13,CCOc1cc(C(=S)N2CCCCC2)ccc1OS(=O)(=O)c1ccc(Cl)cc1,-1.37
14,O=C(c1cccs1)N1CCN(Cc2ccc3c(c2)OCO3)CC1,-15.7
15,CCC(=O)Nc1ccc(C(=O)c2ccccc2)cc1,-9.96
16,CC1CC(C)CN(S(=O)(=O)N2CCCC(C(=O)NCCCN3CCOCC3)C2)C1 (stereo not drawn),19.1
17,CC(C)(C)NC(=O)C(c1ccc(O)cc1)N(C(=O)Cn1nnc(-c2ccc(F)cc2)n1)c1ccccc1F (stereo not drawn),-1.66
18,c1ccc(-c2nc(C3CCCCC3)no2)cc1,-0.00972
19,CCOC(=O)C1CCN(Cc2ccc(OCc3ccccc3)cc2)CC1.O=C(O)C(=O)O,-62
20,O=C(NCc1ccco1)c1cc(-c2cccnc2)nc2ccc(Cl)cc12,-36.3

row,Structure (SMILES),"hERG current change (%, negative = inhibition) at 10uM [%]"
1,COc1ccccc1C(=O)NCC1(c2ccccc2)CCCC1,1.65
2,Cc1ccc(C)c2[nH]c(=O)c(CN(CCN3CCCC3)C(=O)Nc3cccc(Cl)c3)cc12,-74.1
3,CN(C)c1ccc(NC(=O)CN2C3CCCC2CC(NC(=O)c2ccccc2)C3)cc1 (stereo not drawn),-65.3
4,COc1c(C)cc(C(=O)C2CCCN(C3CCOCC3)C2)cc1C (stereo not drawn),-15.2
5,O=c1cc(CSc2nc(NCc3ccccc3)c3ccccc3n2)nc2ccc(Cl)cn12,-59.3
6,CC(C)CC(=O)Nc1cccc(-c2nc3ccccc3[nH]2)c1,-16.5
7,N#C/C(=C\c1ccc(N2CCOCC2)c([N+](=O)[O-])c1)c1nc2ccccc2[nH]1,-59.6
8,O=C(NCc1ccccc1)C12CN(Cc3ccccc3)CC1C(c1ccc([N+](=O)[O-])cc1)=NO2 (stereo not drawn),-67.1
9,Cc1ccc(Nc2cc(C)nc3ccccc23)c(C)c1,-42.8
10,CC(C)Oc1ccc(CNC2CCOC(C)(C)C2)cc1 (stereo not drawn),18
11,COc1ccc(OC)c(-c2nnc(SCC(=O)NC3CCCCC3)o2)c1,-59.8
12,COc1ccc(C(=O)N/C(=C\c2cn(C)c3ccccc23)C(=O)N2CCN(C)CC2)cc1OC,-3.26
13,O=C(COC(=O)c1cccc([N+](=O)[O-])c1)NCC1CCCO1 (stereo not drawn),8.06
14,COc1ccc(NC(=O)CN2CCN(C(=O)c3ccco3)CC2)c(OC)c1,-37.4
15,COc1ccccc1NC(=O)c1cnc2c(-c3ccccc3)c(C)nn2c1C,3.15
16,COc1ccc(N2CCN(C(=O)Cn3c(=O)c4cccn4c4cccnc43)CC2)cc1,-15.3
17,NS(=O)(=O)c1ccc(CCNC(=O)C2CCCN(S(=O)(=O)c3cccnc3)C2)cc1 (stereo not drawn),-4.22
18,O=C1CC2(CCN(C(=O)c3ccc(Cl)cc3)CC2)Oc2ccccc21,-87.8
19,COc1ccc(C)cc1Cn1nnc2ccccc21,-4.34
20,Cc1ccc(-n2ncc3c2CC(C)(C)CC3NC(=O)CCc2c(C)noc2C)cc1 (stereo not drawn),-32.3

# From paper PMC4336329 (PLoS ONE, 2015)
